Experiment [1] can be described thus: sensitizers of A549 cells to miR-34 induction, primary screen, imaging, A549 dox-inducible miR-34, nuclei and caspase counts (AID 1347080;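 active = compounds whose cell count with miR-34 switched on is under 0.7 times the count with it off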). As to conditions: A549 miR-34 inducible, Hoechst nuclei count, 48 h.
Experiment [2] is described as follows: viability rescue of complex I mutant cybrids, primary screen, cell-based, galactose medium, ATP luminescence (AID 1645843;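 active = z-score of at least 1.8 in each of two replicates, scored against plate mean and spread of sample wells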;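 note: positive z means more ATP and so rescue of galactose-driven cybrid death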). To be noted: complex I mutant cybrid cells, 72 h, stronger effect = higher value.
Experiment [3] in a line: liver-stage malaria parasite growth inhibition, primary screen, cell-based, HepG2, luciferase luminescence, HepG2 viability (AID 624349; in the data active = parasite load remaining mostly below about 12%, no sharp cut-off; inactive = mostly above about 10%;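 note: 100% = mean of DMSO negative control wells on the same plate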). To be noted: P. berghei liver stage in HepG2, luciferase luminescence, concentration not given here; parasite load remaining: stronger effect = lower value; viability: measured here: HepG2 viability without parasites.
Experiment [4] in a line: survival rescue of mitochondrial mutant cells in low glucose, primary screen, MELAS cybrids, Rieske KO mouse fibroblasts, CellTiter-Glo (AID 1508586;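 active = mean z-score across replicates of 1.96 or higher in either the MELAS or the Rieske mutant cell line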;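 note: z relative to plate mean and SD of compound and empty wells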).
The target in experiment [5] is ATP-dependent translocase ABCB1 (Homo sapiens) (UniProt P08183). As to the kind of experiment: MDR1 (ABCB1) efflux transporter inhibition, cell-based (AID 377; in the data active = fluorescence slope change above about 50%). To be noted: MDR1-expressing cells, fluorescent substrate accumulation slope; stronger effect = higher value; concentration not given here.
The nature of experiment [6]: hESC survival regulators, cell-based (AID 493140).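 Note: cells exposed to compounds for four days before counting.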 As to conditions: human embryonic stem cell survival screen; stronger effect = higher value.
The nature of experiment [7]: circadian clock period modulators, cell-based, LOPAC library, luminescence reporter (AID 2774).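 Note: values are relative to mean of DMSO wells on each plate.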 As to conditions: circadian reporter cells, at 7 µM, actives lie on both sides.
Experiment [8] relates to Hepatitis C virus NS3 helicase. In words: HCV NS3 helicase inhibitors, primary screen, biochemical, fluorescence polarization, LOPAC1280 library (AID 687035; in the data active = inhibition above about 37%). As to conditions: Purified HCV NS3 helicase, Cy5-dT15 ssDNA binding fluorescence polarization; stronger effect = higher value; concentration not given here.
The nature of experiment [9]: Cy5 fluorescence quenching or enhancement artefacts, artefact control for HCV NS3 helicase inhibitor project, biochemical, LOPAC1280 (AID 687037). As to conditions: Cy5-DNA-NS3h complex fluorescence interference counterscreen.
A short description of experiment [10]: Cy5 fluorescence interference with SSB-bound oligo, artefact control for HCV NS3 helicase inhibitor project, biochemical, NIH Clinical Collection, E. coli SSB (AID 743268).
The subject of experiment [11] is Hepatitis C virus NS3 helicase. In words: HCV NS3 helicase inhibitors, primary screen, biochemical, fluorescence polarization, NIH Clinical Collection (AID 743270). To be noted: NS3 helicase binding to Cy5-dT15 DNA, stronger effect = higher value, concentration not given here.
Experiment [12] has as its target Single-stranded DNA-binding protein (Escherichia coli (strain K12)) (UniProt P0AGE0). In words: E. coli SSB displacement from DNA, counter-screen for HCV NS3 helicase inhibitor project, biochemical, fluorescence polarization, NIH Clinical Collection (AID 743271; in the data active = inhibition above about 28%). As to conditions: stronger effect = higher value, concentration not given here.
Experiment [13] is described as follows: fluorescence interference in NS3h assay format, artefact control for HCV NS3 helicase inhibitor project, biochemical, NIH Clinical Collection (AID 743272).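 Note: HCV NS3 helicase with a Cy5 labelled single stranded DNA probe.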 As to conditions: fluorescence interference counterscreen, stronger effect = lower value.
[14] abbreviates: measured here: relative caspase fold change +Dox/-Dox.
Where [15] appears, read: measured here: total cells with miR-34 induction, stronger effect = lower value.
Where [16] appears, read: measured here: total cells without miR-34 induction.
Where [17] appears, read: stronger effect = lower value, cell number ratio, induced over uninduced.
[18] abbreviates: MELAS cybrid survival, CellTiter-Glo 48 h, stronger effect = higher value.
Where [19] appears, read: Rieske KO mouse fibroblast survival, CellTiter-Glo 72 h.

From PubChem BioAssay come the findings set out here.

Where “and” joins values, the source holds several entries; their conditions need not be identical. Equal entries are not always repeated. Inconclusive results are not listed. More than one record can exist for a structure, and the calls need not agree. Calls of active or inactive are those of the source. Unless noted, the rule behind the calls is not given here.

Chain of ATP-dependent translocase ABCB1 (Homo sapiens) (P08183 whole entry, looked up): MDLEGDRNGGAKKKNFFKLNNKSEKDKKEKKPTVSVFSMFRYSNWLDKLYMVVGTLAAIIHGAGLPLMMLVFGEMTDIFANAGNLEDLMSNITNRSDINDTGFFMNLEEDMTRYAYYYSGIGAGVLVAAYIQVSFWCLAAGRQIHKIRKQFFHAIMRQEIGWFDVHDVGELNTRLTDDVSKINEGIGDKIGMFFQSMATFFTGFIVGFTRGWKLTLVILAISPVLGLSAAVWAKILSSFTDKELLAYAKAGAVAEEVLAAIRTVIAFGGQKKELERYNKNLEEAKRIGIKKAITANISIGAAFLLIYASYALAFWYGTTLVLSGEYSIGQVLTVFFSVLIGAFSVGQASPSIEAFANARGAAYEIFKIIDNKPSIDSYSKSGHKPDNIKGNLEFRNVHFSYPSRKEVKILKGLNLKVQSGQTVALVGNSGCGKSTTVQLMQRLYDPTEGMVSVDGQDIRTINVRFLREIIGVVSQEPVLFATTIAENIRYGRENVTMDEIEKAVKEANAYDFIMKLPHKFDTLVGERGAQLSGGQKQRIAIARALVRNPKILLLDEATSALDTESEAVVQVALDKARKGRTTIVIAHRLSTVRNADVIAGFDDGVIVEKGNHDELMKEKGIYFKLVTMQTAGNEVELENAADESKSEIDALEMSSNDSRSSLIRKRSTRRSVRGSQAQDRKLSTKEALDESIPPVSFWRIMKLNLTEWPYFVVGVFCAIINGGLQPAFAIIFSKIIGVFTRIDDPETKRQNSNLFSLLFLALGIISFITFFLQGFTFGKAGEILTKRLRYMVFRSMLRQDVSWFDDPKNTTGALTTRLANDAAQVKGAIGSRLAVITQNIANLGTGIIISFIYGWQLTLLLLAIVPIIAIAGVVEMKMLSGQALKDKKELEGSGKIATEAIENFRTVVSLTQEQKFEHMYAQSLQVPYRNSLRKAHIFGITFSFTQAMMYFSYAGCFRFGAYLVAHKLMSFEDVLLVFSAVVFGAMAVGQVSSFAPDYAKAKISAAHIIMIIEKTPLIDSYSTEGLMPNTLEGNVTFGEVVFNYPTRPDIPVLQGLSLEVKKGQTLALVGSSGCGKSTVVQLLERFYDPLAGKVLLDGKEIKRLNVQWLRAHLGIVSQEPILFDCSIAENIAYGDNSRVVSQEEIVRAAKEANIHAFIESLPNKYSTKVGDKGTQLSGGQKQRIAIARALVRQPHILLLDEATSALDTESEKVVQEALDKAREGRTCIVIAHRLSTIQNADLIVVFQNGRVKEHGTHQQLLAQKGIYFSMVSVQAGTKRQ

For `C[C@]12CCC(=O)CC1CCC1C2CC[C@@]2(C)C1CC[C@]2(C)O` (stereo not given in full), the fold change in [1] (stronger effect = lower value) was 0.938 (inactive); in experiment [1] (setting [14]), 1.8. Besides, the cell count in [1] (setting [15]) was 9370; in experiment [1] (setting [16]), 9990. Also, in experiment [2], the z-score was -0.195 (inactive).

For `CN1[C@@H]2CC[C@H]1CC(OC(=O)C1C=Nc3ccccc31)C2` (stereo not given in full), in experiment [3], the parasite load remaining is 130% (inactive). For the same molecule, in experiment [3], the viability is 98.7%. In addition, the fold change in experiment [1] (setting [17]) was 0.853 (inactive) and 0.904 (inactive); in [1] (setting [14]) it was 1.46 and 2.72. For the same molecule, the cell count in experiment [1] (setting [15]) is 8760 and 8980; in experiment [1] (setting [16]), 10300 and 9930. The z-score in experiment [4] (setting [18]) was 2.22 (active) and 0.522 (inactive); in experiment [4] (setting [19]), -0.387 and 0.113.

For `C(#CCN1CCCC1)CN1CCCC1`, in [5], the fluorescence slope change is 19.7% (inactive). Moreover, the survival in experiment [6] is 6.42 (inactive). In addition, the parasite load remaining in experiment [3] is 82.8% (inactive) and 98.5% (inactive). In experiment [3], the viability was 112% and 92.6%. The values for the fold change in experiment [1] (setting [17]) and in [1] (setting [14]) were 0.85 (inactive) and 1.28, respectively. In addition, the cell count amounted to 8550 in [1] (setting [15]) and 10100 in experiment [1] (setting [16]). In addition, the z-score in experiment [4] (setting [18]) was 0.0358 (inactive); in experiment [4] (setting [19]), -0.183.

Consider `Clc1ccc(C(Cn2ccnc2)OCc2csc3c(Cl)cccc23)c(Cl)c1` (stereo not given), for which, in [6], the survival was 10.7 (inactive). Further, in [3], the parasite load remaining is 93.3% (inactive) and 30.9% (inactive). Besides, in [3], the viability is 80.2% and 95%. The fold change in [1] (stronger effect = lower value) was 0.952 (inactive) and 0.861 (inactive); in experiment [1] (setting [14]) it was 0.728 and 1. Besides, the cell count in [1] (setting [15]) was 7030 and 8370; in experiment [1] (setting [16]), 7390 and 9720. Besides, the z-score in [4] (setting [18]) is 0.182 and 1.75 (inactive); in experiment [4] (setting [19]), 2.82 and 1.72.

On to `CN1CC[C@@]2(C)c3cc(O)ccc3N(C)[C@H]12`, for which the parasite load remaining in [3] is 82.4% (inactive). Besides, the viability in [3] turned out to be 73.5%. Moreover, the fold change in [1] (setting [17]) was 0.908 (inactive); in [1] (setting [14]), 0.758. The cell count in experiment [1] (setting [15]) was 8570; in experiment [1] (setting [16]), 9440. Also, the z-score in experiment [4] (setting [18]) is 0.308 (inactive); in experiment [4] (setting [19]), 1.44.

With `O=C1C=C2C=C[C@@H]3CC2(O1)[C@H]1CCCCN31`, the fluorescence slope change in [5] was 28.7% (inactive). Besides, in [6], the survival was 2.33 (inactive). In addition, the parasite load remaining in experiment [3] is 0.53% (active). Moreover, the viability in experiment [3] came out at 98.2%. For the same molecule, the fold change in experiment [1] (stronger effect = lower value) was 0.999 (inactive); in experiment [1] (setting [14]) it was 0.949. In addition, the cell count in experiment [1] (setting [15]) and in experiment [1] (setting [16]) was 2810 in each case.

Turning to `CC(C)(O)[C@@H]1[C@H]2OC(=O)[C@@H]1[C@]1(O)C[C@H]3O[C@]34C(=O)O[C@H]2[C@]14C` (tested in a mixture with another compound), the period change in experiment [7] was -0.105 h (inactive). The parasite load remaining in experiment [3] is 96.3% (inactive). For the same molecule, the viability in experiment [3] was determined as 67.1%. Moreover, the figures for the inhibition in [8], in experiment [11] and in [12] were -5% (inactive), 0.4% (inactive) and -0.1% (inactive), respectively. Besides, the fluorescence ratio (interference) in experiment [9] was 1 (inactive). In addition, the results for the fluorescence ratio in experiment [10] and in [13] were 1 (inactive) and 0.9 (inactive), respectively. Moreover, the fold change in [1] (stronger effect = lower value) is 1.06 (inactive); in experiment [1] (setting [14]), 1.05. The cell count was determined as 11200 in experiment [1] (setting [15]) and 10500 in experiment [1] (setting [16]). For the same molecule, in [2], the z-score was 0.54 (inactive).

For `CC(C)CC(NP(=O)(O)O[C@@H]1O[C@@H](C)[C@H](O)[C@@H](O)[C@H]1O)C(=O)NC(Cc1c[nH]c2ccccc12)C(=O)O` (stereo not given in full), the period change in experiment [7] was 0.015 h (inactive). Besides, the inhibition in experiment [8] is -2% (inactive). The fluorescence ratio (interference) in experiment [9] was 1 (inactive). Also, the fold change in experiment [1] (stronger effect = lower value) was 0.965 (inactive); in [1] (setting [14]) it was 0.942. Further, the cell count in experiment [1] (setting [15]) amounted to 10500; in [1] (setting [16]), 10900. Also, the z-score in experiment [2] is 0.455 (inactive).
